Here are results for 28 compounds from the supplement of paper PMC13380429.

The structures appear in SMILES notation.

Experiment [1] relates to Vero E6 infected with SARS-CoV-2. Put plainly: morphology score (similarity to uninfected cells); higher = more like uninfected cells. To be noted: 24 h.
For experiment [2] the test system is unchanged. Put plainly: SARS-CoV-2 infection rate relative to infected DMSO; higher = more infection, active = 60 or less. To be noted: 24 h.

In experiment [1], `COc1ccccc1Oc1c(NS(=O)(=O)c2ccc(C)cn2)nc(-c2ccncc2)nc1OC` (10 µM) gave a morphology score of 0.183. For the same compound, the SARS-CoV-2 infection rate in experiment [2] was 85.5% (inactive).

In experiment [1], `CC(C)C[C@@H](NC(=O)[C@H](C)NC(=O)CNC(=O)[C@@H](NC=O)C(C)C)C(=O)N[C@@H](C)C(=O)N[C@@H](C(=O)N[C@H](C(=O)N[C@@H](C(=O)N[C@@H](Cc1c[nH]c2ccccc12)C(=O)N[C@H](CC(C)C)C(=O)N[C@@H](Cc1c[nH]c2ccccc12)C(=O)N[C@H](CC(C)C)C(=O)N[C@@H](Cc1c[nH]c2ccccc12)C(=O)N[C@H](CC(C)C)C(=O)N[C@@H](Cc1c[nH]c2ccccc12)C(=O)NCCO)C(C)C)C(C)C)C(C)C` [gramicidin] (10 µM) displayed a morphology score of -0.258. The SARS-CoV-2 infection rate in experiment [2] is 100% (inactive).

For the compound `COc1cc(OC)cc(-c2ccc3c(-c4ccc(F)cc4)n[nH]c3n2)c1` (10 µM), the morphology score in experiment [1] amounted to 0.102. Besides, the SARS-CoV-2 infection rate in experiment [2] is 106% (inactive).

`Sc1nc2ccccc2s1` [benzo[d]thiazole-2(3H)-thione] (10 µM) gave a morphology score in experiment [1] of 0.0522. Besides, the SARS-CoV-2 infection rate in experiment [2] was 104% (inactive).

`CCCCC(=O)N(Cc1ccc(-c2ccccc2-c2nnn[nH]2)cc1)[C@H](C(=O)O)C(C)C` [valsartan] (10 µM) registered a morphology score in experiment [1] of 0.00713. In addition, the SARS-CoV-2 infection rate in experiment [2] is 98.5% (inactive).

Take `C[C@H](N)Cc1cccc(O)c1` [gepefrine] (10 µM): the morphology score in experiment [1] was -0.0218. Further, the SARS-CoV-2 infection rate in experiment [2] is 106% (inactive).

`O=[N+]([O-])c1cccc2cn[nH]c12` [7-nitroindazole] (10 µM): in experiment [1], the morphology score was determined as 0.0542. Further, in experiment [2], the SARS-CoV-2 infection rate was 100% (inactive).

In the case of `Cc1coc2c1C(=O)C(=O)c1c-2ccc2c1CCCC2(C)C` [tanshinone-IIA] (10 µM), the morphology score in experiment [1] stood at 0.159. For the same compound, the SARS-CoV-2 infection rate in experiment [2] is 102% (inactive).

Regarding `OCc1ccc(O[C@@H]2O[C@H](CO)[C@@H](O)[C@H](O)[C@H]2O)cc1` [gastrodin] (10 µM), in experiment [1], the morphology score was 0.19. Further, the SARS-CoV-2 infection rate in experiment [2] is 106% (inactive).

Regarding `CCC[C@@H]1CC2=CC(=O)CC[C@]2(C)[C@H]2CC[C@@]3(C)[C@@H](CC[C@@]3(O)CCC(=O)O)[C@H]12` (10 µM), the morphology score in experiment [1] stood at 0.105. In experiment [2], the SARS-CoV-2 infection rate is 104% (inactive).

In experiment [1], `COc1cc2c(cc1OC)[C@H](C)NCC2` [Isoquinoline,-6,7-dimethoxy-1-methyl-1,2,3,4-tetrahydro,] (10 µM) displayed a morphology score of 0.0205. Moreover, in experiment [2], the SARS-CoV-2 infection rate was 105% (inactive).

As for `CCC[C@H](NC(=O)/C(C#N)=C/c1cccc(Br)n1)c1ccccc1` (0.833333 µM), the morphology score in experiment [1] amounted to 0.143. Moreover, the SARS-CoV-2 infection rate in experiment [2] was 108% (inactive).

Compound `CCCCC1C(=O)N(c2ccccc2)N(c2ccccc2)C1=O` [phenylbutazone] (10 µM) had a morphology score in experiment [1] of 0.209. For the same compound, the SARS-CoV-2 infection rate in experiment [2] was 97.5% (inactive).

For `CC(=O)OCC(=O)[C@@]12N=C(C)O[C@@H]1C[C@H]1[C@@H]3CCC4=CC(=O)C=C[C@]4(C)[C@H]3[C@@H](O)C[C@@]12C` [Deflazacort (Calcort)] (10 µM), the morphology score in experiment [1] was 0.0216. The SARS-CoV-2 infection rate in experiment [2] was 97.5% (inactive).

`COc1ccc2c(c1)C(=O)N(CCc1ccc(S(=O)(=O)NC(=O)NC3CCCCC3)cc1)C(=O)C2(C)C` [gliquidone] (10 µM): the morphology score in experiment [1] turned out to be 0.283. The SARS-CoV-2 infection rate in experiment [2] is 98.5% (inactive).

The compound `Cc1c[nH]c2ncnc(N3CCC(CN)(C(=O)Nc4cccc(OC(=O)N(C)C)c4)CC3)c12` (10 µM) returned a morphology score in experiment [1] of 0.156. Further, the SARS-CoV-2 infection rate in experiment [2] is 94% (inactive).

The compound `Nc1nc(=O)c(Br)c(-c2ccccc2)[nH]1` [bropirimine] (10 µM) came in with a morphology score in experiment [1] of 0.109. Also, the SARS-CoV-2 infection rate in experiment [2] was 99.5% (inactive).

`CCCCNc1ncc(-c2ccc(CN3CCOCC3)cn2)c(N[C@H]2CC[C@H](O)CC2)n1` (10 µM) displayed a morphology score in experiment [1] of 0.102. In experiment [2], the SARS-CoV-2 infection rate was 113% (inactive).

Regarding `O=C(O)c1cccnc1C(=O)O` [quinolinic-acid] (10 µM), in experiment [1], the morphology score was 0.107. The SARS-CoV-2 infection rate in experiment [2] is 108% (inactive).

Regarding `O[C@H]1[C@H](O)[C@@H](O)CN2CC[C@H](O)[C@H]12` [castanospermine] (10 µM), in experiment [1], the morphology score was -0.18. Also, the SARS-CoV-2 infection rate in experiment [2] was 112% (inactive).

In turn, `Cc1ncc([N+](=O)[O-])n1CC(C)O` (stereo unspecified) [secnidazole] (10 µM) registered a morphology score in experiment [1] of 0.17. For the same compound, in experiment [2], the SARS-CoV-2 infection rate is 99% (inactive).

The compound `CC(COc1ccccc1Cc1ccccc1)N1CCCCC1` (stereo unspecified) [benproperine] (10 µM) displayed a morphology score in experiment [1] of 0.214. The SARS-CoV-2 infection rate in experiment [2] was 79% (inactive).

In the case of `COCCCN1CCC(NC(=O)c2cc(Cl)c(N)c3c2OCC3)CC1` [prucalopride] (10 µM), the morphology score in experiment [1] was 0.0302. For the same compound, the SARS-CoV-2 infection rate in experiment [2] is 109% (inactive).

Consider `CN1C(=O)N(C)C2C1N(C)C(=O)N2C` (stereo unspecified) [mebicar] (10 µM), for which, in experiment [1], the morphology score amounted to 0.0884. Besides, the SARS-CoV-2 infection rate in experiment [2] is 107% (inactive).

As to `CCCN1CCCC(c2cccc(O)c2)C1` (stereo in doubt) [preclamol] (10 µM), the morphology score in experiment [1] was -0.1. Moreover, in experiment [2], the SARS-CoV-2 infection rate was 114% (inactive).

`CC(C)C[C@H](NC(=O)N1CCCCCC1)C(=O)N[C@H](Cc1cn(C)c2ccccc12)C(=O)N[C@H](Cc1ccccn1)C(=O)O` (10 µM) gave a morphology score in experiment [1] of 0.257. Moreover, the SARS-CoV-2 infection rate in experiment [2] was 100% (inactive).

The compound `CC(C)N(CCCNC(=O)Nc1ccc(C(C)(C)C)cc1)C[C@H]1O[C@@H](n2cc(Br)c3c(N)ncnc32)[C@H](O)[C@@H]1O` (10 µM) displayed a morphology score in experiment [1] of -0.0211. For the same compound, the SARS-CoV-2 infection rate in experiment [2] is 120% (inactive).

`C[N+]1(C)CCCC(OC(=O)C(O)(c2ccccc2)c2ccccc2)C1` (stereo unspecified) [mepenzolate] (10 µM) displayed a morphology score in experiment [1] of 0.047. The SARS-CoV-2 infection rate in experiment [2] was 105% (inactive).
